“And” between values parts separate entries of the source, which are not always exact repeats. Identical values can stand only once. Records with an inconclusive call do not appear. The source made the active and inactive calls. Unless noted, the limit is not given here; nearly all actives have AC50 up to about 26 µM.

The source of these data is PubChem BioAssay.

In assay [1] the test system is Aerobactin synthetase IucA (Klebsiella pneumoniae). Put plainly: inhibition of K. pneumoniae IucA enzyme – biochemical, Tocris library, absorbance (AID 1345561; call rule not given here;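 also: 100% = enzyme without compound and 0% = no enzyme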). The conditions noted are these: purified IucA enzyme assay, absorbance (OD) read-out; stronger effect = lower value;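 tested at 8 µM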.
Assay [2] can be described thus: viability loss with induced miR-34 in A549 – imaging, A549 dox-inducible miR-34, nuclei and caspase counts, primary screen (AID 1347080;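 active = compounds whose cell count with miR-34 switched on is under 0.7 times the count with it off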). The following applies: A549 miR-34 inducible, Hoechst nuclei count, 48 h.
A short description of assay [3]: galactose survival enhancers in mitochondrial complex I cybrids – cell-based, galactose medium, ATP luminescence, primary screen (AID 1645843;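 active = z-score of at least 1.8 in each of two replicates, scored against plate mean and spread of sample wells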;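 also: positive z means more ATP and so rescue of galactose-driven cybrid death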). The following applies: complex I mutant cybrid cells, 72 h, stronger effect = higher value.
Assay [4] can be described thus: viability loss in pontine glioma line – cell-based, SU-DIPG-XVII, MIPE5.0, CellTiter-Glo, qHTS, dose response (AID 1347060).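 As to AC50: cells exposed to compound for 48 hours before viability readout.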 The following applies: CellTiter-Glo ATP luminescence. (Cellular ATP, detected with luciferase, serves as a proxy for viable cell number.)
The nature of assay [5]: viability loss in pontine glioma line – cell-based, SU-DIPG-XIII, MIPE4.0, CellTiter-Glo, qHTS, dose response (AID 1347061; cut-off not given, nearly all actives have AC50 up to about 37 µM;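 also: cells exposed to compound for 48 hours before readout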). The following applies: CellTiter-Glo ATP luminescence.
Assay [6] can be described thus: viability loss in pontine glioma line – cell-based, JHH-DIPG-1, MIPE4.0, CellTiter-Glo, qHTS, dose response (AID 1347062; cut-off not given, nearly all actives have AC50 up to about 27 µM;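 as to AC50: cells exposed to compound for two days before readout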). The conditions noted are these: JHH-DIPG-1 viability, CellTiter-Glo ATP luminescence.
The nature of assay [7]: viability loss in pontine glioma line – cell-based, SU-DIPG-IV, MIPE4.0, CellTiter-Glo, qHTS, dose response (AID 1347063; cut-off not given, nearly all actives have AC50 up to about 30 µM;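 also: compound exposure lasted 48 hours before the viability readout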). The conditions noted are these: CellTiter-Glo ATP luminescence.
A short description of assay [8]: viability loss in pontine glioma line – cell-based, SU-DIPG-XIII, MIPE5.0, CellTiter-Glo, qHTS, dose response (AID 1347064; cut-off not given, nearly all actives have AC50 up to about 23 µM;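 as to AC50: cells exposed to compound for 48 hours before the viability read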). The following applies: CellTiter-Glo ATP luminescence.
Assay [9] is described as follows: viability loss in pontine glioma line – cell-based, SU-DIPG-XXV, MIPE5.0, CellTiter-Glo, qHTS, dose response (AID 1347065).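 Also: cells exposed to compound for 48 hours before ATP readout.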 The following applies: CellTiter-Glo ATP luminescence.
The nature of assay [10]: growth inhibition of DIPG cells – cell-based, MIPE4.0 library, CellTiter-Glo luminescence, qHTS (AID 1347066; cut-off not given, nearly all actives have AC50 up to about 30 µM;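 also: cells exposed to compound for 48 hours before readout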). The conditions noted are these: SU-DIPG-VI viability, CellTiter-Glo ATP luminescence.
A short description of assay [11]: JHH-DIPG-1 glioma cell viability, MIPE5.0 library, CellTiter-Glo luminescence, qHTS (AID 1347067).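 Also: cells exposed to compound for 48 hours before readout.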 The conditions noted are these: JHH-DIPG-1 glioma viability, CellTiter-Glo ATP luminescence.
A short description of assay [12]: growth inhibition of DIPG cells – cell-based, MIPE5.0 library, qHTS (AID 1347068; cut-off not given, nearly all actives have IC50 up to about 30 µM;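 as to IC50: cells exposed to compound for 48 hours before viability readout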). The following applies: SU-DIPG-XXV viability.
Assay [13] in a line: P. berghei load reduction in hepatocytes – cell-based, HepG2, luciferase luminescence, HepG2 viability, primary screen (AID 624349; in the data active = parasite load remaining mostly below about 12%, no sharp cut-off; inactive = mostly above about 10%;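 also: 100% = mean of DMSO negative control wells on the same plate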). The following applies: P. berghei liver stage in HepG2, luciferase luminescence, concentration not given here; parasite load remaining: stronger effect = lower value; viability: measured here: HepG2 viability without parasites.
The mark [14] stands for this setting: stronger effect = lower value, cell number ratio, induced over uninduced.
The mark [15] stands for this setting: measured here: relative caspase fold change +Dox/-Dox.
[16] abbreviates: measured here: total cells with miR-34 induction, stronger effect = lower value.
[17] abbreviates: measured here: total cells without miR-34 induction.

Broadly, the remaining activity is the signal under treatment as a percentage of the control signal. Take `N#C/C(=C\c1ccc(O)c(O)c1)C(=O)Nc1ccccc1`: the remaining activity in assay [1] was 117% (inactive). For the same molecule, the fold change is 1.02 (inactive) and 0.911 (inactive) in assay [2] (setting [14]); 0.933 and 1.77 in assay [2] (setting [15]). The cell count is 7050 and 7400 in assay [2] (setting [16]); 6920 and 8120 in assay [2] (setting [17]). Further, the z-score in assay [3] was -1.14 (inactive) and -0.745 (inactive).

In the case of `COC(=O)c1c(-c2cc(OC)c(OC)c(OC)c2)c2ccnc(OCc3ncccn3)c2c(=O)n1Cc1ccnc(C)c1`, the remaining activity in assay [1] was 117% (inactive). The fold change in [2] (setting [14]) was 0.972 (inactive); in [2] (setting [15]) it was 0.845. For the same molecule, the cell count in assay [2] (setting [16]) was 8000; in assay [2] (setting [17]), 8240. Besides, in assay [3], the z-score is -0.06 (inactive).

With `Cc1cc(/C(=C\Nc2ccc(Cl)cc2)C(=O)Nc2ccc(Cl)cc2)on1`, the remaining activity in [1] was 122% (inactive). In addition, the fold change is 0.913 (inactive) in assay [2] (setting [14]) and 0.914 in assay [2] (setting [15]). Moreover, the values for the cell count in assay [2] (setting [16]) and in assay [2] (setting [17]) were 7920 and 8680, respectively. Further, in [3], the z-score is 0.03 (inactive).

Turning to `NS(=O)(=O)c1ccc(NC(=S)N2CCN(C/C=C/c3ccccc3)CC2)cc1`, in [4], the outcome was inactive.

In general, AC50 refers to the concentration at which the activity in the assay is half-maximal. As for `COc1ccc(Nc2cc(-c3cnc(N)nc3)nc(N3CCOCC3)n2)cn1`, the half-maximal activity concentration (AC50) is 2.95 µM (active) in assay [4]; 18.7 µM (active) in assay [5]; 5.9 µM (active) in assay [6]; 4.69 µM (active) in assay [7]; 1.66 µM (active) in [8]; 1.32 µM (active) in assay [9]. The AC50 in assay [10] is 4.18 µM (active).

On to `CN(C(=O)CNC(=O)/C=C/c1cccc(Cl)c1)C1CCS(=O)(=O)CC1`, for which the AC50 in [4] is 1.05 µM (active).

On to `NCC(=O)Nc1cncc(-c2nn3c(=O)cc(N4CCNCC4)nc3s2)c1`, for which the call in assay [4] was inactive.

With `CCOC(=O)C12CC1/C(=N\O)c1ccccc1O2` (centres undefined), the remaining activity in assay [1] was 109% (inactive). The figures for the fold change in [2] (setting [14]) and in assay [2] (setting [15]) were 0.923 (inactive) and 1.17, respectively. Further, the figures for the cell count in [2] (setting [16]) and in assay [2] (setting [17]) were 8510 and 9220, respectively. Besides, the z-score in assay [3] was -0.07 (inactive).

For the molecule `Clc1cccc(-n2nnnc2NCc2ccccc2Oc2ccccn2)c1Cl`, the outcome in assay [4], in assay [5], in assay [6], in assay [7], in assay [8] and in [9] was inactive. Besides, the outcome in assay [10], in assay [11] and in assay [12] was inactive.

Turning to `CC(C)C[C@H](CO)Nc1nc(S[C@@H](C)c2ccccc2)nc2nc(N)sc12`, the molecule was called inactive in assay [4].

Take `N#CNC(=NCCCCCCOc1ccc(Cl)cc1)Nc1ccncc1`: the AC50 in [4] is 0.0295 µM (active); in [5] it was 0.00469 µM (active); in [6], 0.00132 µM (active); in assay [7], 0.00469 µM (active); in [8], 0.00833 µM (active); in assay [9], 0.0132 µM (active). Further, the AC50 is 0.00526 µM (active) in assay [10] and 14.8 nM (active) in assay [11].

On to `COc1cc(C)c(Sc2cnc(NC(=O)c3ccc(CNC(C)C(C)(C)C)cc3)s2)cc1C(=O)N1CCN(C(C)=O)CC1` (centres undefined), for which the AC50 was 10.5 µM (active) in assay [4]; 16.6 µM (active) in assay [5]; 20.9 µM (active) in assay [6]; 7.43 µM (active) in [7]; 6.61 µM (active) in assay [8]; 4.17 µM (active) in assay [9]. The AC50 in assay [10] is 18.7 µM (active).

For `CN(C)C(=O)n1nnnc1Cc1ccc(-c2ccccc2)cc1`, the remaining activity in assay [1] is 82% (inactive). Further, the fold change in assay [2] (setting [14]) is 1.31 (inactive); in [2] (setting [15]), 1.05. Besides, the cell count in assay [2] (setting [16]) is 1840; in assay [2] (setting [17]), 1400. For the same molecule, the z-score in assay [3] is -0.57 (inactive).

Usually IC50 stands for the concentration needed to halve the response being measured. With `CO[C@H]1/C=C\C=C(\C)C(=O)NC2=CC(=O)C(NCCN(C)C)=C(C[C@@H](C)C[C@H](OC)[C@H](O)[C@@H](C)/C=C(/C)[C@@H]1OC(N)=O)C2=O`, the half-maximal activity concentration (AC50) in [4] was 0.0525 µM (active); in assay [5], 0.0833 µM (active); in assay [6], 0.187 µM (active); in assay [7], 0.0132 µM (active); in assay [8], 0.118 µM (active); in assay [9], 0.235 µM (active). Further, the AC50 in [10] is 5.26 µM (active); in assay [11] it was 74.2 nM (active). In [12], the IC50 was 1.18 µM (active).

In the case of `CC(C)S(=O)(=O)c1ccc2nccc(Nc3ccc4scnc4c3)c2c1`, the concentration at half-maximal activity (AC50) in [4] was 16.6 µM (active).

As to `O=C(c1ccc(F)c(F)c1Nc1ccc(I)cc1F)N1CC(O)([C@@H]2CCCCN2)C1`, the concentration at half-maximal activity (AC50) in [4] is 0.332 µM (active); in assay [5] it was 0.418 µM (active); in assay [6], 0.332 µM (active); in assay [7], 5.9 µM (active); in assay [8] it was 0.372 µM (active); in assay [9] it was 0.525 µM (active).

As a reminder, the viability is a read-out of living cells in per cent, often relative to untreated cells. For `COc1ccc(OC)c2c(=S)c3ccccc3[nH]c12`, in [13], the parasite load remaining was 32.4% (inactive). Moreover, in assay [13], the viability is 149%. The remaining activity in assay [1] is 86.6% (inactive). Besides, the figures for the fold change in [2] (setting [14]) and in [2] (setting [15]) were 0.958 (inactive) and 1.3, respectively. The cell count in [2] (setting [16]) was found to be 8120; in assay [2] (setting [17]), 8480. Besides, in [3], the z-score is 0.325 (inactive).

With `C=CC(=O)N1CCc2ccc(-n3c(=O)ccc4cnc5ccc(-c6cnn(C)c6)cc5c43)cc21`, the concentration at half-maximal activity (AC50) was 0.229 µM (active) in assay [4]; 8.33 µM (active) in assay [5]; 7.43 µM (active) in assay [6]; 2.35 µM (active) in assay [7]; 0.0723 µM (active) in [8]; 0.144 µM (active) in assay [9]. The half-maximal activity concentration (AC50) is 3.72 µM (active) in assay [10] and 1150 nM (active) in [11].

Turning to `CN(C)c1ccc2cc(C(=O)N[C@@H](CCCN=C(N)CCl)C(=O)NCc3ccccc3)ccc2c1`, the AC50 is 8.33 µM (active) in assay [4]; 16.6 µM (active) in [5]; 13.2 µM (active) in assay [6]; 7.43 µM (active) in [7]; 2.63 µM (active) in assay [8]; 9.34 µM (active) in assay [9]. In addition, the values for the AC50 in assay [10] and in assay [11] were 16.6 µM (active) and 8330 nM (active), respectively.

For the molecule `O=c1cc(N2CCNCC2)oc2c(-c3ccccc3)cccc12`, the parasite load remaining in [13] is 25.4% (inactive). In [13], the viability came out at 90.4%. Further, the remaining activity in assay [1] was 83.1% (inactive). For the same molecule, the fold change in [2] (setting [14]) is 0.968 (inactive); in assay [2] (setting [15]), 1.21. Also, the cell count amounted to 7780 in assay [2] (setting [16]) and 8040 in assay [2] (setting [17]). Besides, the z-score in assay [3] is 1.52 (inactive).

As to `CC[C@@H](C)[C@H](NC(=O)[C@H](CC1CCCCC1)NC(=O)c1ccno1)C(=O)N1CCC2(CCc3ccccc32)CC1`, the outcome in [4], in [5], in assay [6], in [7], in assay [8] and in [10] was inactive. For the same molecule, the result in [11] and in assay [12] was inactive. Further, in assay [9], the AC50 was 11.8 µM (active).

As for `Nc1nc(-c2nn(Cc3ccccc3F)c3ncccc23)nc(N)c1N1CCOCC1`, the result in assay [4], in [5], in [6], in assay [7], in [8] and in assay [9] was inactive. For the same molecule, the outcome in assay [10], in [11] and in assay [12] was inactive.

On to `C=CCNc1c(O)cc2c(O)c1C[C@@H](C)C[C@H](OC)[C@H](O)[C@@H](C)/C=C(/C)[C@H](OC(N)=O)[C@@H](OC)/C=C\C=C(\C)C(=O)N2`, for which the AC50 in assay [4] was 0.525 µM (active); in assay [5], 1.05 µM (active); in assay [6], 0.332 µM (active); in assay [7] it was 0.148 µM (active); in assay [8] it was 1.66 µM (active); in assay [9], 3.72 µM (active). Also, the AC50 in assay [10] was 14.8 µM (active); in assay [11], 468 nM (active).
